Test results from a collection of fitness landscapes (doi:10.1126/science.1257360).
Whole data set: some 140,000 sequences, median “enrichment ratio after two sorts for PhoP signalling” near 0, cut for the highest 2% near 11. The sample as a whole holds a higher share of the highest values than the screen did.

B1: PhoQ; a variant is named by its letters at X, in order, P23837 (parent)
chain: MKKLLRLFFPLSLRVRFLLATAAVVLVLSLAYGMVALIGYSVSFDKTTFRLLRGESNLFYTLAKWENNKLHVELPENIDKQSPTMTLIYDENGQLLWAQRDVPWLMKMIQPDWLKSNGFHEIEADVNDTSLLLSGDHSIQQQLQEVREDDDDAEMTHSVAVNVYPATSRMPKLTIVVVDTIPVELKSSYMVWSWFIYVLSANLLLVIPLLWVAAWWSLRPIEALAKEVRELEEHNRELLNPATTRELTSLVRNLNRLLKSERERYDKYRTTLTDLTHSLKTPLXXLQXXLRSLRSEKMSVSDAEPVMLEQISRISQQIGYYLHRASMRGGTLLSRELHPVAPLLDNLTSALNKVYQRKGVNISLDISPEISFVGEQNDFVEVMGNVLDNACKYCLEFVEISARQTDEHLYIVVEDDGPGIPLSKREVIFDRGQRVDTLRPGQGVGLAVAREITEQYEGKIVAGESMLGGARMEVIFGRQHSAPKDE

Variants of: B1
Assay: enrichment ratio after two sorts for PhoP signalling (ratio (wild type AVST 3.29)); higher = more functional
Conditions: with PhoP (E. coli)

Row | Variant | enrichment ratio
1 | KMAM | ≤ 0.25
2 | KMNM | ≤ 0.25
3 | KMAN | ≤ 0.25
4 | HAAK | ≤ 0.25
5 | TMPM | ≤ 0.25
6 | TMAN | 18.9
7 | TMIM | ≤ 0.25
8 | NMAK | ≤ 0.25
9 | TMAK | 16.1
10 | TMAM | 26.9
11 | TMNM | 35
12 | DMAN | ≤ 0.25
13 | HYTR | ≤ 0.25
14 | LWGW | ≤ 0.25
15 | NTYY | ≤ 0.25
16 | YIFC | ≤ 0.25
17 | CVCM | ≤ 0.25
18 | TMGM | 3.21
19 | TMWM | ≤ 0.25
20 | TMTM | 17.1
21 | TWYG | ≤ 0.25
22 | QPGF | ≤ 0.25
23 | FFFF | ≤ 0.25
24 | QIGF | 12.5
25 | QIHF | ≤ 0.25
26 | QGFF | 13.9
27 | QGGF | 18.4

Row | Variant | enrichment ratio
28 | QGFA | 1.27
29 | FFGF | ≤ 0.25
30 | QEGF | ≤ 0.25
31 | LRWS | ≤ 0.25
32 | ITEW | ≤ 0.25
33 | ELKD | ≤ 0.25
34 | HCGH | ≤ 0.25
35 | NAPY | ≤ 0.25
36 | CIWI | ≤ 0.25
37 | CIMV | 12.9
38 | CIFA | ≤ 0.25
39 | CICV | 0.57
40 | CITA | 12.4
41 | CITI | ≤ 0.25
42 | TNDF | ≤ 0.25
43 | YDRL | ≤ 0.25
44 | VIWT | ≤ 0.25
45 | WDYR | ≤ 0.25
46 | GTGM | 6.32
47 | GDCG | ≤ 0.25
48 | RIRE | ≤ 0.25
49 | QGDH | ≤ 0.25
50 | QSYL | 13.9
51 | QTDS | 8.33
52 | QTNL | 10.8
53 | KSYL | ≤ 0.25
54 | QTNS | 0.432

Row | Variant | enrichment ratio
55 | QTGD | ≤ 0.25
56 | QTDH | 29.3
57 | QTNY | 17.5
58 | QEYL | 1.39
59 | QTGM | 12
60 | QTPM | ≤ 0.25
61 | DLEK | ≤ 0.25
62 | IPTS | ≤ 0.25
63 | VIYV | ≤ 0.25
64 | KMFH | ≤ 0.25
65 | KSEQ | ≤ 0.25
66 | TVLM | 0.847
67 | KYWW | ≤ 0.25
68 | KESK | ≤ 0.25
69 | KVEK | ≤ 0.25
70 | KTHS | 0.436
71 | VEPK | ≤ 0.25
72 | QTYL | 12.8
73 | QGYL | 9.62
74 | QTYI | 12.9
75 | QTWL | 21.9
76 | FDYL | ≤ 0.25
77 | QTRL | ≤ 0.25
78 | QTHF | 3.14
79 | QGWL | 2.29
